PNC inhibitor: blocks assembly of the perinucleolar compartment; PC3M PTB-GFP, PNC prevalence imaging, 16 h; hits give low values; activity change (PNC), negative = inhibition, % at 10 µM; 3.1% of 140,000 active; AID 2417;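 active = readout at or below -70, meaning at least 70% loss of cells showing the perinucleolar compartment, a nuclear body marking cancer cells; inconclusive = readout between -30 and a set limit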
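Compounds are pinned in duplicate onto adhered PC3M cells stably expressing GFP-tagged PTB and incubated 16 h at 37 C. Cells are then fixed, nuclei stained with Hoechst, and PNC-positive cells counted.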
HPGD block: HPGD (human) dehydrogenase inhibition; AID 894; P15428; purified HPGD, NADH fluorescence kinetic, PGE2 substrate; 4.3% of 150,000 active; Potency, µM, usual class: inhibitors; active = well fitted inhibition curve with a large enough effect, not every such curve was filed as active; inconclusive = small, poorly fitted or top-dose-only effect, or another doubt; inactive = no such curve, though single readings can be large or run the other way
Target sequence (P15428 whole entry, looked up): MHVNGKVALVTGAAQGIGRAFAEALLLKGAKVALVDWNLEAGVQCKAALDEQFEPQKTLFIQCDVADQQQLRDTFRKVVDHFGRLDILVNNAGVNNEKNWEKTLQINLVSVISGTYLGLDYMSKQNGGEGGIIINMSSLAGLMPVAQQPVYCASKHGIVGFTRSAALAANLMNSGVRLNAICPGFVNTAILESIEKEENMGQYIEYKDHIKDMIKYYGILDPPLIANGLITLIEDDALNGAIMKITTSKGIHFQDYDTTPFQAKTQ
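20 nM HPGD preincubated 15 min at room temperature with compound in 50 mM Tris-HCl pH 8, 0.01% Tween 20. Started with 1 mM NAD+ and 30 uM prostaglandin E2; NADH fluorescence (360/450 nm) read 5 times over 30-s intervals, last minus first.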
ALDH1A1 inh: blocks purified human ALDH1A1 activity; Potency, µM (top dose mostly 75.3 µM), hits mostly inhibitors; AID 1030; Purified ALDH1A1, NADH fluorescence, propionaldehyde substrate; 7.3% of 220,000 active; P00352; active = well fitted inhibition curve with a large enough effect, not every such curve was filed as active; inconclusive = small, poorly fitted or top-dose-only effect, or another doubt; inactive = no such curve, though single readings can be large or run the other way
Target sequence (P00352 whole entry, looked up): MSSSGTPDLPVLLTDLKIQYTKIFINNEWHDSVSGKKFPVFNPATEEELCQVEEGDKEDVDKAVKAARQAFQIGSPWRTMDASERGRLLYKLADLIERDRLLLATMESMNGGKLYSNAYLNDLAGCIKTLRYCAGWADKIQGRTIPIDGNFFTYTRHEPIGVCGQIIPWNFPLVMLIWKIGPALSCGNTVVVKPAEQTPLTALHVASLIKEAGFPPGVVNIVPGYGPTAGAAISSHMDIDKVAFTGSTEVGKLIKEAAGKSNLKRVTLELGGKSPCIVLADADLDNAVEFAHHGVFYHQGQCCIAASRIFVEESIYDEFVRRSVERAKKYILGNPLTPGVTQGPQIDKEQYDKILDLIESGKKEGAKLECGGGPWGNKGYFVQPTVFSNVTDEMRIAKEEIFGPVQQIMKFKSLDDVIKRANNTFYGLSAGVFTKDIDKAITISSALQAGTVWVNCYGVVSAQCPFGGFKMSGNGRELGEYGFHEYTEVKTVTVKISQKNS
HTT ATP protect: Huntington cell model cytoprotection by ATP luminescence; PC12 HTT-Q103 induced, cytoprotection, ATP luminescence, 40 h; Potency, µM (titrated, usually from 56.4 µM), usual class: activators; 0.14% of 230,000 active; AID 1471; also: nearly all actives have a fitted effect of over 45% in size
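Huntington model: PC12 line, ecdysone-inducible HTTQ103 exon1–GFP, tebufenozide 100 nM. Test articles in a dose series. Endpoint luminescence from cellular ATP.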
HTT aggregate: mutant huntingtin aggregation inhibition; PC12 HttQ103-GFP aggregates, Acumen cytometry, 40 h; Potency, µM (series often up to 46.1 µM), usual class: inhibitors; 1.1% of 220,000 active; AID 1688; also: nearly all actives have a fitted effect of over 60% in size
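Huntingtin Q103 exon 1–GFP aggregates in induced PC12 cells (100 nM tebufenozide) were quantified by cytometry from lysates, with compounds dosed in titration.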
CBFb-RUNX1 inh: CBF-beta/RUNX1 interaction disruption; AID 1477; Potency, µM (titrated, usually from 59.8 µM), actives largely listed as inhibitors; AlphaScreen CBFb-His/RUNX1-biotin binding, biochemical; 230,000 tested, under 10 active
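AlphaScreen proximity signal reports loss of binding between His-tagged CBF-beta and biotin-labelled RUNX1, each at 30 nM. Proteins are pre-associated for 20 minutes, compounds added for 15 minutes, then beads for 90 minutes, all at ambient temperature.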
Large screens that a line does not name were inactive. Sampled rows, rich in hits. Any-hit rate of the full collection: about 11%. Unless noted, calls follow the shape of the dose curve; as a rule, active = well fitted curve in the direction sought with a large enough effect; inconclusive = small, poorly fitted or top-dose-only effect, or another doubt; inactive = no such curve, though single readings can be large; an effect the other way counts as inactive or inconclusive.

COc1cccc(-c2nc(CS(=O)(=O)CC(=O)Nc3c(C)cccc3C)c(C)o2)c1	none
CC1CCc2sc(C(=O)OCC(=O)NCc3ccccc3)cc2C1 (configuration not stated)	PNC inhibitor -94 (no result: HPGD block)
O=[N+]([O-])c1cccc(/C=N/n2c(C3CCCCC3)n[nH]c2=S)c1	HPGD block 2.51µM
CC1=C(C)NC(=S)SC1	HPGD block inconclusive, ALDH1A1 inh 22.4µM
Cc1cccc(Cn2cnc3c(nnn3Cc3ccccc3F)c2=O)c1	HPGD block 15.8µM
CC(C)CC(=O)NC(=S)Nc1cccc(NC(=O)c2ccccc2Cl)c1	ALDH1A1 inh inconclusive
CNc1cc(N2CCN(S(=O)(=O)N(C)C)CC2)ccc1[N+](=O)[O-]	none (no result: PNC inhibitor, HPGD block, HTT ATP protect)
CC1CCN(c2c(NCc3ccc(C(=O)NCc4cccnc4)cc3)c(=O)c2=O)CC1	PNC inhibitor inconclusive, HPGD block inconclusive, HTT aggregate inconclusive
Cc1ccc(C)c(N2CCN(C(=O)C3CCCN(S(=O)(=O)c4c(C)[nH]c(=O)[nH]c4=O)C3)CC2)c1 (configuration not stated)	PNC inhibitor -86.3
Cc1[nH]n(C(N)=S)c(=O)c1N=Nc1ccc(S(=O)(=O)N2CCCC2)cc1	ALDH1A1 inh 32µM
CSc1cccc(NC(=O)c2ccc(Cl)nc2)c1	none
Cc1ccccc1-c1nccc(NCCN2CCOCC2)n1	ALDH1A1 inh 32µM (no result: PNC inhibitor, HPGD block, HTT aggregate, CBFb-RUNX1 inh)
C=Cc1ccc(S(=O)(=O)O)cc1	none (no result: PNC inhibitor, HPGD block, ALDH1A1 inh)
Cc1cc(C(N)=O)c2ccccc2n1	PNC inhibitor inconclusive
O=C(CC(Nc1ccc(F)cc1)C(=O)OCC(=O)c1cccs1)c1ccccc1 (configuration not stated)	ALDH1A1 inh 11.2µM, HTT aggregate inconclusive
Cc1cc(C)c2c(N)c3cccc(C)c3nc2n1	PNC inhibitor -92, HPGD block inconclusive, ALDH1A1 inh inconclusive, HTT aggregate 13µM, CBFb-RUNX1 inh inconclusive (no result: HTT ATP protect)
COc1cc(C(=O)c2ccccc2)c(OC)cc1C(=O)Nc1ccc(O)cc1	none (no result: PNC inhibitor, HPGD block)
CCOc1ccc(N=Nc2c(C)noc2C)cc1	none (no result: PNC inhibitor, HPGD block)
CCC/C=C(\CCC)C(NC(=O)Oc1ccc(F)cc1)c1ccc(C(=O)OC)cc1 (configuration not stated)	none (no result: PNC inhibitor, HTT aggregate)
Cc1cccc(N2CCN(C(=O)c3ccc(CNc4c(N5CCC(C)CC5)c(=O)c4=O)cc3)CC2C)c1 (configuration not stated)	HTT aggregate inconclusive (no result: PNC inhibitor, HPGD block)
C=CCNC(=O)Nc1ccc(Cl)cn1	PNC inhibitor inconclusive (no result: HTT ATP protect)
Cc1ccc(SCCNC(=O)c2cccc([N+](=O)[O-])c2C)cc1	HPGD block 25.1µM, ALDH1A1 inh inconclusive
CCOC(=O)C[n+]1c(C)sc2ccc(OC)cc21	HPGD block 20µM, ALDH1A1 inh 6.3µM
CC(=O)Nc1ccc(S(=O)(=O)N(C)CC(=O)OCC(=O)N2CCc3ccccc32)cc1	ALDH1A1 inh 8.9µM
CC(=O)N1CCC[C@@]2(CCN(Cc3ccc(C#N)cc3)C2)C1	none (no result: PNC inhibitor, HTT aggregate, CBFb-RUNX1 inh)
O=C(/C=C/c1ccc(Cl)cc1)NC(=S)Nc1ccc(NC(=O)c2ccco2)cc1	PNC inhibitor -112
CCn1c(C)c(CS(=O)(=O)c2ccccc2)[nH]c1=O	ALDH1A1 inh 22µM, HTT aggregate inconclusive (no result: PNC inhibitor, HPGD block)
CCOCCc1c(O)nc(SCCOc2ccc(C)c(C)c2)[nH]c1=O	none (no result: PNC inhibitor, HPGD block)
COC(=O)N/N=C/c1c(C)nn(-c2cccc(Cl)c2)c1Cl	PNC inhibitor -94.2
Cn1c(SCC(=O)c2cc3ccccc3o2)nnc1-c1ccccc1	HPGD block inconclusive, ALDH1A1 inh 28µM
O=C(Nc1ccccc1Cl)c1ccccc1Cc1ccccc1	PNC inhibitor inconclusive, CBFb-RUNX1 inh inconclusive
Cc1ccccc1Cn1c(CN2CCN(C(=O)c3ccco3)CC2)nc2c1c(=O)n(C)c(=O)n2C	ALDH1A1 inh inconclusive
O=C(CNCCN1CCOCC1)Nc1ccccc1Sc1ccccc1	ALDH1A1 inh 31.6µM
O=C(NCc1ccco1)c1ccc(CNc2c(N3CCCCC3)c(=O)c2=O)cc1	HPGD block 14.1µM (no result: HTT ATP protect)
O=c1c(CCc2ccccc2)nc2cnc(N3CCOCC3)nc2n1Cc1ccc(F)cc1	ALDH1A1 inh inconclusive (no result: PNC inhibitor, HTT aggregate, CBFb-RUNX1 inh)
NC(=O)c1cc2ccncc2c2ccccc12	HTT aggregate 2.51µM (no result: PNC inhibitor, HPGD block, ALDH1A1 inh)
C=CCn1c(SCc2cc(C(C)=O)ccc2OCC)nc2ccccc2c1=O	PNC inhibitor inconclusive, ALDH1A1 inh 2.2µM
CNC(=O)CN1C(=O)C2C3C=CC(C3)C2C1=O (configuration not stated)	PNC inhibitor inconclusive
CC(C)CN1C(=O)/C(=C/c2ccco2)NC1=S	PNC inhibitor inconclusive, HPGD block inconclusive, ALDH1A1 inh 4µM (no result: HTT ATP protect)
COc1ccc(N2C(=O)[C@H]3[C@@H](C2=O)C2c4ccccc4C=NN2[C@H]3C(=O)C(C)(C)C)cc1 (some centres not stated)	none (no result: PNC inhibitor, HPGD block, ALDH1A1 inh)
Cc1ccccc1NC(=O)C(=O)Nc1ccccc1C	none (no result: PNC inhibitor, HPGD block)
O=C1Nc2ccccc2/C1=N\c1sc2c(c1C(=O)Nc1ccccc1)CCCC2	ALDH1A1 inh 25.1µM
CC(=O)Nc1ccc(S(=O)(=O)N(CC(=O)O)Cc2ccccc2)cc1	none
Cc1ccc(-c2csc(NC(=O)c3cccc([N+](=O)[O-])c3)n2)cc1	none
Cc1cccc(C(=O)O)c1C[C@H]1NCC[C@H]2c3ccccc3N[C@@H]12	HPGD block inconclusive, ALDH1A1 inh inconclusive (no result: PNC inhibitor, HTT aggregate, CBFb-RUNX1 inh)
O=C(O)CSC(=S)N1CCCC1	none (no result: PNC inhibitor, HPGD block, ALDH1A1 inh)
Cc1ccc(S(=O)(=O)N2CCN(CC(=O)NC3CCCc4ccccc43)CC2)c(C)c1 (configuration not stated)	ALDH1A1 inh 12.6µM
CCOC(=O)N/N=C/c1ccc(OCCSc2ccc(Cl)cc2)c(OCC)c1	HPGD block 16µM
CC(C)(C)CC(C)(C)c1cc(O)c(O)c(CN2CCCCC2)c1	ALDH1A1 inh inconclusive (no result: PNC inhibitor, HTT aggregate, CBFb-RUNX1 inh)
Cn1c(N/N=C/c2ccccc2)nc2sc3c(c2c1=O)CCC3	PNC inhibitor inconclusive
Cc1nn(C)c(C)c1CN(C)S(=O)(=O)c1ccc2ccccc2c1	HTT ATP protect inconclusive, HTT aggregate 7.94µM
COc1ccc(C(=O)C2C(c3ccc(-c4ccccc4[N+](=O)[O-])o3)NC(=O)NC2(O)C(F)(F)F)cc1 (configuration not stated)	PNC inhibitor inconclusive, ALDH1A1 inh 13µM, HTT ATP protect inconclusive, HTT aggregate inconclusive
CC(=O)NCCNc1nc(-c2ccc(N(C)C)cc2)nc2ccccc12	ALDH1A1 inh inconclusive (no result: PNC inhibitor, HTT aggregate, CBFb-RUNX1 inh)
Fc1ccc(Nc2ncnc3sc4c(c23)CCC4)cc1F	PNC inhibitor inconclusive, HTT aggregate 10µM
Nc1nc(SCC(=O)NCCCN2CCOCC2)nc2sc3c(c12)CCC3	ALDH1A1 inh inconclusive

Compound activity deposited in PubChem by National Center for Advancing Translational Sciences (NCATS).
